Source: PubChem (Buhrlage Lab, Dana-Farber Cancer Institute and Novartis Institutes for BioMedical Research (Cambridge, Mass))
USP10 block – human USP10 deubiquitinase inhibition | purified USP10, Ub-rhodamine fluorescence, 60 min | inhibition, % at 20 µM | actives 1.1% (n = 47,000) | AID 1645856
USP7 inh – human USP7 deubiquitinase inhibition; Q93009; purified USP7, Ub-rhodamine cleavage fluorescence; inhibition, % at 20 µM; AID 1645854; actives 0.3% (n = 47,000)
OTUD3 inh – human OTUD3 deubiquitinase inhibition | Q5T2D3 | purified OTUD3, Ub-rhodamine fluorescence, 2 h | inhibition, % at 25 µM | actives 0.7% (n = 47,000) | AID 1645858
Target sequence (Q5T2D3 whole entry, looked up): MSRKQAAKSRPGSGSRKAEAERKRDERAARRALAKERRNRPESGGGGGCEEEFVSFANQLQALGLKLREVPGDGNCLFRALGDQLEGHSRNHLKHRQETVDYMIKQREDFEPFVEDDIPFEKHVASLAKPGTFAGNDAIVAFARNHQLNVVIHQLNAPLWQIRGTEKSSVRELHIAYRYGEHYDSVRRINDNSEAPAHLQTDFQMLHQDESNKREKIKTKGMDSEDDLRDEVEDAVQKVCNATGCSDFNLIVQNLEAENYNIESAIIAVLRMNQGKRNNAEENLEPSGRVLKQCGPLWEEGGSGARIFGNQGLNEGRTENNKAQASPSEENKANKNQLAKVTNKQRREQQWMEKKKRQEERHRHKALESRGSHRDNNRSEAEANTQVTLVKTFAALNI
UCHL1 inh – blocks human UCHL1 ubiquitin-rhodamine cleavage | P09936 | purified UCHL1, Ub-rhodamine cleavage fluorescence | inhibition, % at 20 µM | actives 0.2% (n = 47,000)
Active calls of the source: *. Shown are actives, neighbours in structure and some others; about 1.8% of the full set was active somewhere. No stated cut-off is given here; in the data, active means inhibition above about 30%; inactive means the rest.

How did Cc1cc(N2CCN(c3ncccn3)CC2)nc2ccc(NC(=O)Cn3nc([N+](=O)[O-])c(Br)c3C)cc12 do in these assays?
USP10 block: 33*; USP7 inh: 10; OTUD3 inh: 44*; UCHL1 inh: 7

How did C[C@@H]1CC[C@H]2C(CN3CCN(c4ccccc4F)CC3)C(=O)O[C@]23[C@H]1CC[C@@]1(C)O[C@@H]31 (stereo not given in full) do in these assays?
USP10 block: 26; USP7 inh: -1; OTUD3 inh: -6; UCHL1 inh: -2

What do the screens show for `COc1cc(C)c2c(=O)c3c(oc2c1)C(=O)c1c(O)c(OC)cc(O)c1C3=O`?
USP10 block: -7; USP7 inh: -63; OTUD3 inh: 33*; UCHL1 inh: 11

Results for Cc1cc(C)c(NC(=O)Cn2c(=O)n(Cc3ccccc3)c(=O)c3nn(C)cc32)c(C)c1 ?
USP10 block: 1; USP7 inh: 4; OTUD3 inh: 44*; UCHL1 inh: 5

How did Cc1nc(-c2ccc(C(=O)N(C)c3ccccc3)cc2)no1 do in these assays?
USP10 block: 0; USP7 inh: 3; OTUD3 inh: 19; UCHL1 inh: 0

Results for CC(C)OCCCn1c(=O)c2ccccc2n2c(CCC(=O)NCc3ccccn3)nnc12 ?
USP10 block: 1; USP7 inh: 0; OTUD3 inh: -1; UCHL1 inh: 1

Results for CCOc1ccccc1C1CC(=O)Nc2ccc3ccccc3c21 (stereo not given) ?
USP10 block: 15; USP7 inh: 8; OTUD3 inh: 5; UCHL1 inh: 89*

What do the screens show for `COc1cc(OC)cc(N2C(=O)N(CC(=O)c3ccc(Br)cc3)c3ccccc3S2(=O)=O)c1`?
USP10 block: 81*; USP7 inh: 46*; OTUD3 inh: -5; UCHL1 inh: 14

What do the screens show for `O=C1c2oc3ccccc3c(=O)c2C(c2ccco2)N1c1nc2ccc(F)cc2s1` (stereo not given)?
USP10 block: -7; USP7 inh: -1; OTUD3 inh: -5; UCHL1 inh: -3

Results for CC(=O)Nc1cccc(NC(=O)CSc2nnc3n2CCN3c2ccccc2)c1 ?
USP10 block: 1; USP7 inh: 6; OTUD3 inh: 0; UCHL1 inh: 3

How did Clc1ccc(CN=C(Nc2ccccc2)NC2CC2)c(Cl)c1 do in these assays?
USP10 block: -1; USP7 inh: -10; OTUD3 inh: 9; UCHL1 inh: 1

What do the screens show for `COc1ccc(S(=O)(=O)N2CCc3ccccc32)cc1C(=O)Nc1ccc2[nH]c(=O)[nH]c2c1`?
USP10 block: 31*; USP7 inh: 8; OTUD3 inh: -4; UCHL1 inh: 2

How did CCc1nnc(C(=O)Nc2ccc(C(=O)NCc3ccc(OC(C)C)cc3)cc2)s1 do in these assays?
USP10 block: 38*; USP7 inh: 11; OTUD3 inh: 3; UCHL1 inh: 4

Results for O=C(CCCCn1c(=O)[nH]c2ccccc2c1=O)Nc1cccc(Cl)c1 ?
USP10 block: 20; USP7 inh: 30*; OTUD3 inh: 18; UCHL1 inh: 0

Results for Cn1c(=O)c2c(nc3n(CCO)c(-c4ccc(Cl)cc4)cn23)n(C)c1=O ?
USP10 block: 0; USP7 inh: -6; OTUD3 inh: 5; UCHL1 inh: 4

What do the screens show for `O=C(CCCC(=O)N(c1ccc2c(c1)OCCO2)C(C(=O)NC1CCCCC1)c1ccc(F)cc1)Nc1ccccn1` (stereo not given)?
USP10 block: 40*; USP7 inh: 3; OTUD3 inh: 25; UCHL1 inh: 3

How did COc1ccc(NC(=O)c2ccc3c(c2)C2C4CCC(C4)C2C(c2ccccc2)N3)cc1 (stereo not given) do in these assays?
USP10 block: 6; USP7 inh: 3; OTUD3 inh: 4; UCHL1 inh: 3

How did Cc1nn(C)cc1C(=O)N1CCC2(CC1)CC1(CO2)Nc2ccccc2-n2cccc21 (stereo not given) do in these assays?
USP10 block: -2; USP7 inh: 0; OTUD3 inh: -20; UCHL1 inh: 0

Results for O=C(OCC(=O)N1CCOCC1)c1ccccc1Oc1ccccc1 ?
USP10 block: 4; USP7 inh: -3; OTUD3 inh: 19; UCHL1 inh: 2

What do the screens show for `COc1ccc(NC(=O)CC(=O)c2ccc([N+](=O)[O-])cc2)cc1S(=O)(=O)Nc1ccc(Br)cc1`?
USP10 block: 53*; USP7 inh: 16; OTUD3 inh: 23; UCHL1 inh: 11

How did Cc1cnc(C(=O)N2CCCC(Cc3cncc(-c4cnc(C)n4C)n3)C2)cn1 (stereo not given) do in these assays?
USP10 block: 2; USP7 inh: -1; OTUD3 inh: 0; UCHL1 inh: -2
